Assay results from PMC5892938, “SARNAclust: Semi-automatic detection of RNA protein binding motifs from immunoprecipitation data”.
Whole data set: some 11,000 sequences, median “log2 fold change” near 0.00022, cut for the highest 2% near 0.34. The list shows a part of the results.

Target: GST-SBP-SLBP (stem-loop binding protein) (Homo sapiens, UniProt Q14493 1-270)
Assay: targeted RNA Bind-n-Seq; RBNS binding buffer: 25 mM Tris pH 7.5, 150 mM KCl, 3 mM MgCl2, 0.1% Tween, 0.5 mg/mL BSA, 1 mM DTT; 27 nM protein, 750 pM RNA pool; temperature not stated; high values mean tight binding
Conditions: protein: recombinant; tags: N-terminal GST and SBP (pGEX6P1-SBP); structured_RNA
In short: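 The GST-SBP-tagged protein was expressed in Rosetta(DE3) pLysS E. coli, glutathione-purified and incubated at 27 nM with 750 pM of a designed, T7-transcribed RNA oligo pool in RBNS binding buffer. Bound RNA was reverse transcribed with a 10-nucleotide barcoded primer, PCR-amplified and sequenced on a MiSeq with 200-cycle paired-end reads. Reads were joined with FLASH, aligned with HISAT2 and collapsed by barcode. The binding signal is the DEseq log2 fold change of read counts per sequence.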

Sequence | binding signal
GGUCACGUCUCAAUCAACUCCCAAAGGCUUUUCUUAGAGCCACCCAUCAACAGCUCGCAGUCAAG | 0.496 ± 0.164 log2 fold change
GGUCACGUCUCAAUCAACUCCCAAAGGUUUUUUUUAGAACCACCCAUCAACAGCUCGCAGUCAAG | 0.338 ± 0.169 log2 fold change
GGUCACGUCUCAAUCAACUCCCAAAGGUUUUUUUAAGAGCCACCCAUCAACAGCUCGCAGUCAAG | 0.54 ± 0.157 log2 fold change
GGUCACGUCUCAAUCAACUCCCAAAGGUUUUUCUCAGAACCACCCAUCAACAGCUCGCAGUCAAG | 0.402 ± 0.178 log2 fold change
GGUCACGUCUCAAUCAACUCCCAAAGGUUUUUUUUAGAGCCACCCAUCAACAGCUCGCAGUCAAG | 0.324 ± 0.158 log2 fold change
GGUCACGUCUCAAUCAACUCAUUCCCAGGAGUUUACUCCUGCUAACUCAACAGCUCGCAGUCAAG | 0.364 ± 0.234 log2 fold change
GGUCACGUCUCAAUCAACUCAUCCUCAGGAGUUUCCUCCUGUUAAGUCAACAGCUCGCAGUCAAG | 0.328 ± 0.204 log2 fold change
GGUCACGUCUCAAUCAACUCAAUCCCAGGAGUUUUCUCCUGUAAAGUCAACAGCUCGCAGUCAAG | 0.317 ± 0.231 log2 fold change
GGUCACGUCUCAAUCAACUCUAUCCCAGGAGUUUACUCCUGUUUUCUCAACAGCUCGCAGUCAAG | 0.399 ± 0.223 log2 fold change
GGUCACGUCUCAAUCAACUCAUCCCCAGGAGUUUACUCCUGUUUAGUCAACAGCUCGCAGUCAAG | 0.458 ± 0.228 log2 fold change
GGUCACGUCUCAAUCAACUCUAUCCCAGGAGUUUCCUCCUGCAUACUCAACAGCUCGCAGUCAAG | 0.312 ± 0.201 log2 fold change
GGUCACGUCUCAAUCAACUCAUCGUCAGGAGUUUACUCCUGCUAACUCAACAGCUCGCAGUCAAG | 0.304 ± 0.246 log2 fold change
GGUCACGUCUCAAUCAACUCUAGUCCAGGAGUUUUCUCCUGUUAAUUCAACAGCUCGCAGUCAAG | 0.331 ± 0.217 log2 fold change
GGUCACGUCUCAAUCAACUCUUUCCCAGGAGUUUUCUCCUGUUAUGUCAACAGCUCGCAGUCAAG | 0.376 ± 0.182 log2 fold change
GGUCACGUCUCAAUCAACUCAAUCCCAGGAGUUUCCUCCUGCUAACUCAACAGCUCGCAGUCAAG | 0.303 ± 0.231 log2 fold change
GGUCACGUCUCAAUCAACUCAGUCUCAGGAGUUUACUCCUGCUUAUUCAACAGCUCGCAGUCAAG | 0.314 ± 0.242 log2 fold change
GGUCACGUCUCAAUCAACUCAUCCUCAGGAGUUUACUCCUGCUUACUCAACAGCUCGCAGUCAAG | 0.315 ± 0.216 log2 fold change
GGUCACGUCUCAAUCAACUCAUCUUCAGGAGUUUACUCCUGCUUAGUCAACAGCUCGCAGUCAAG | 0.342 ± 0.198 log2 fold change
GGUCACGUCUCAAUCAACUCAAUCUCCAGGGAAACCCCUGGUAAACUCAACAGCUCGCAGUCAAG | 0.353 ± 0.274 log2 fold change
GGUCACGUCUCAAUCAACUCUUCGCCCAGGGAAACCCCUGGUAAUCUCAACAGCUCGCAGUCAAG | 0.384 ± 0.343 log2 fold change
GGUCACGUCUCAAUCAACUCUUCCUCCAGGGAAAACCCUGGUAAACUCAACAGCUCGCAGUCAAG | 0.339 ± 0.267 log2 fold change
GGUCACGUCUCAAUCAACUCUUCCUCCAGGGAAACCCCUGGUUAACUCAACAGCUCGCAGUCAAG | 0.443 ± 0.293 log2 fold change
GGUCACGUCUCAAUCAACUCUUCGUCCAGGGAAAACCCUGGUUUUCUCAACAGCUCGCAGUCAAG | 0.335 ± 0.277 log2 fold change
GGUCACGUCUCAAUCAACUCUUCGUCCAGGGAAACCCCUGGUUUUCUCAACAGCUCGCAGUCAAG | 0.36 ± 0.292 log2 fold change
